Source: PubChem
HT1080 IDH1KD tx = HT-1080 IDH1 knockdown cell toxicity (counter line); 2% of 360,000 active; Potency, µM (titrated, usually from 46.1 µM), hits mostly cytotoxic; HT-1080 IDH1 knockdown viability, ATP luminescence, 48 h
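Using the IDH1-knockdown HT-1080 line run in the same batch and compound series as the NT line, viability after 48 h at 37 °C was determined by CellTiter-Glo luminescence and expressed as % activity.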
DT40 TDP1 no CPT = qHTS for Inhibitors of human tyrosyl-DNA phosphodiesterase 1 (TDP1): qHTS in cells in absence of CPT; DT40 Tdp1-/- hTDP1 cells, no CPT, ATP luminescence, 48 h; Potency, µM (top dose mostly 46.2 µM), actives largely listed as inhibitors; 15% of 420,000 active; AID 686978, 2013; also: nearly all actives have a fitted effect of over 55% in size
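Seeded 400 DT40-hTDP1 cells/well (vehicle DMSO, no 20 nM CPT); pinned compounds; ≥48 hr at 37 °C; CellTiter-Glo luminescence as viability measure.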
12-LOX inh = blocks human arachidonate 12S-lipoxygenase. Potency, µM (titrated, usually from 108 µM), usual class: inhibitors. purified 12hLO, xylenol orange hydroperoxide absorbance. P18054. 1.1% of 580,000 active
Target sequence (P18054 whole entry, looked up): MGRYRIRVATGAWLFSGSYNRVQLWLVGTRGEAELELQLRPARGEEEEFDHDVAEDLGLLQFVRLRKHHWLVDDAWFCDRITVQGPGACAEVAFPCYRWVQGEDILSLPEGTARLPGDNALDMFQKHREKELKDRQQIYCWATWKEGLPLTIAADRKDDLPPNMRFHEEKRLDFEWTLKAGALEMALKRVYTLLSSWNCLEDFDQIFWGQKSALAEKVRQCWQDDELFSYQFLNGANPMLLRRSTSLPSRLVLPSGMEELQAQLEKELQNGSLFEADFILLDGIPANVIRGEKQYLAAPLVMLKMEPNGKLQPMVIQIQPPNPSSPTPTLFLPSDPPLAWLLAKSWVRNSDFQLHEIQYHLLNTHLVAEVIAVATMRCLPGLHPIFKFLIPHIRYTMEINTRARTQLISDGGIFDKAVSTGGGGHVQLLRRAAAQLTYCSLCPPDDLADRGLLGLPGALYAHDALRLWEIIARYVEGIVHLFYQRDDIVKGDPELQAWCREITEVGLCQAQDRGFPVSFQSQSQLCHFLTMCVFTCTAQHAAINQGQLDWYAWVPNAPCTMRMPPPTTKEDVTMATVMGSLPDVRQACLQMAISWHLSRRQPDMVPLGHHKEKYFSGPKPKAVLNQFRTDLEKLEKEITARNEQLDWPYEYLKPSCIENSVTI
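Purified human 12hLO at 150 nM in 25 mM Hepes, 0.01% Triton X-100, pH 7.0, preincubated 15 min at room temperature with compound. Reaction started with 40 uM arachidonic acid, 30 min at room temperature. Hydroperoxide measured by Fe-xylenol orange, 573/405 nm absorbance ratio.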
HT1080-NT tox = kills 2HG-producing HT-1080-NT fibrosarcoma cells. AID 686970. HT-1080-NT fibrosarcoma viability, CellTiter-Glo ATP luminescence, 48 h. 1.6% of 360,000 active. Potency, µM (titrated, usually from 46.1 µM), actives largely listed as cytotoxic;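 also: NT is the 2HG producing partner of a matched IDH1 knockdown line; nearly all actives have a fitted effect of over 55% in size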
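A 48-hour cytotoxicity screen used HT-1080-NT cells plated 2 hours before compound delivery. ATP-based CellTiter-Glo luminescence measured viability, normalized to DMSO and no-cell controls.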
DT40 TDP1 CPT = growth inhibition of DT40 Tdp1-/-;hTDP1 cells with camptothecin (screen for TDP1 inhibitors). chicken DT40 Tdp1-/-;hTDP1 cells + 20 nM CPT, ATP luminescence, 48 h. Potency, µM (series often up to 46.2 µM), most hits filed as inhibitors. 12% of 420,000 active. AID 686979; also: nearly all actives have a fitted effect of over 55% in size
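Cell growth measured by CellTiter-Glo luminescence after a minimum 48 h, 37 C compound exposure with 20 nM CPT in Tdp1-knockout DT40 cells stably expressing hTDP1, seeded 400/well; qHTS titration format.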
IL1B secr inh = blocks inflammasome-driven IL-1 beta release. 4.7% of 360,000 active. activity change, % at 57.5 µM. THP-1 LPS/ATP IL-1B secretion, AlphaLISA, 16 h; hits give low values. AID 743279; in the data active = activity change below about -50%; inconclusive = mostly about -30% to -49%
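Secreted IL-1B measured by AlphaLISA bead assay after 16 h compound exposure of THP-1 cells; compounds (final up to 57.5 uM) added 1 h before LPS (250 ng/mL) and ATP (1.25 mM) stimulation; lower signal means less secretion.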
Of the large screens only hits and unclear results are named; the others gave an inactive call. Shown is part of a subset that was picked to be rich in hits. Unless noted, calls follow the shape of the dose curve; as a rule, active = well fitted curve in the direction sought with a large enough effect; inconclusive = small, poorly fitted or top-dose-only effect, or another doubt; inactive = no such curve, though single readings can be large; an effect the other way counts as inactive or inconclusive.

O=C(c1ccncc1)N1CCC[C@@]2(CCN(C(c3ccccc3)c3ccccc3)C2)C1	DT40 TDP1 no CPT inconclusive, DT40 TDP1 CPT inconclusive (no result: HT1080 IDH1KD tx, HT1080-NT tox, IL1B secr inh)
CCCNC(=O)NC[C@@H]1C=C(C)[C@H](Cc2nc3ccc(OC)cc3[nH]2)C[C@H]1C(C)C	none (no result: HT1080 IDH1KD tx, DT40 TDP1 no CPT, HT1080-NT tox, DT40 TDP1 CPT, IL1B secr inh)
Cc1nc(SCc2ccccc2F)c2oc3ccccc3c2n1	DT40 TDP1 no CPT 13µM
O=C(Nc1ccc(-c2ccco2)cc1)C1CCCN(Cc2ccco2)C1 (stereo not given)	DT40 TDP1 no CPT inconclusive, DT40 TDP1 CPT inconclusive
Cc1cc(C2CC(C(=O)NCc3cccc(F)c3)CN(C(=O)C3CC3)C2)ccc1F (stereo not given)	none (no result: HT1080 IDH1KD tx, DT40 TDP1 no CPT, HT1080-NT tox, DT40 TDP1 CPT, IL1B secr inh)
Cc1ccc(NC(=O)CSc2nc(N)c3cc4c(nc3n2)CCCC4)cc1	HT1080 IDH1KD tx inconclusive, DT40 TDP1 no CPT inconclusive, HT1080-NT tox inconclusive, DT40 TDP1 CPT 16.4µM
COc1ccccc1Nc1ncc(C(=O)N2CCC(C(N)=O)CC2)c2ccccc12	none
Cc1cc(C)nc(NC(=O)CN2C(=O)c3ccccc3S2(=O)=O)n1	none
CCOc1ccc(C(=O)Nc2ccc(CN3CCOCC3)cc2)cc1Br	DT40 TDP1 no CPT inconclusive, 12-LOX inh inconclusive, HT1080-NT tox inconclusive, DT40 TDP1 CPT inconclusive, IL1B secr inh inconclusive
COc1cccc(CNC(=O)c2cc(Sc3cccc(Cl)c3)nc3ccccc23)c1	DT40 TDP1 no CPT 15µM, DT40 TDP1 CPT inconclusive (no result: HT1080 IDH1KD tx, HT1080-NT tox, IL1B secr inh)
CCC1=C(c2ccc(C)cc2)S(=O)(=O)N=C1N1CCC(C(=O)NCc2ccc(N(C)C)cc2)CC1	DT40 TDP1 no CPT 23µM, 12-LOX inh inconclusive, DT40 TDP1 CPT 18µM (no result: HT1080 IDH1KD tx, HT1080-NT tox, IL1B secr inh)
c1ccc(CCCCN2C(Nc3ccccc3)=NC[C@@H]2Cc2ccccc2)cc1	DT40 TDP1 no CPT 23µM, 12-LOX inh inconclusive, DT40 TDP1 CPT inconclusive, IL1B secr inh -55
COc1ccc(-c2c3c(=O)n(C)c(=O)n(C)c3cn2-c2cc(OC)ccc2OC)cc1	HT1080 IDH1KD tx inconclusive, DT40 TDP1 no CPT 23µM, DT40 TDP1 CPT inconclusive
O=C(c1ccc(Oc2ccccc2)cc1)N1CCC2OCCN(c3ccccc3)C(=O)C2C1 (stereo not given)	none (no result: HT1080 IDH1KD tx, DT40 TDP1 no CPT, HT1080-NT tox, DT40 TDP1 CPT, IL1B secr inh)
Cc1ccc(-c2cnoc2NC(=O)CSc2nc3c(c(=O)[nH]2)CCC3)cc1	none (no result: HT1080 IDH1KD tx, DT40 TDP1 no CPT, HT1080-NT tox, DT40 TDP1 CPT, IL1B secr inh)
COc1ccc(NCC(=O)N/N=C/c2cc([N+](=O)[O-])ccc2N2CCCC2)cc1	DT40 TDP1 no CPT inconclusive, DT40 TDP1 CPT 20.6µM, IL1B secr inh inconclusive
O=C(NC(=S)Nc1ccc(CN2CCOCC2)cc1)c1ccc2c(c1)OCCO2	HT1080 IDH1KD tx inconclusive, DT40 TDP1 no CPT 15µM, HT1080-NT tox inconclusive, DT40 TDP1 CPT inconclusive, IL1B secr inh inconclusive
O=C(CCc1c[nH]c2ccccc12)N1CCCC1c1ccccc1 (stereo not given)	none (no result: HT1080 IDH1KD tx, DT40 TDP1 no CPT, HT1080-NT tox, DT40 TDP1 CPT, IL1B secr inh)
N#Cc1ccc(-c2cccs2)nc1SCC(=O)Nc1ccc(Br)cc1	none (no result: HT1080 IDH1KD tx, DT40 TDP1 no CPT, HT1080-NT tox, DT40 TDP1 CPT, IL1B secr inh)
CCCN1CCC(=O)N([C@H](CSc2ccc(OC)cc2)Cc2ccccc2)CC1	DT40 TDP1 no CPT 18µM, DT40 TDP1 CPT inconclusive
O=C(NCc1ccc2c(c1)OCO2)c1nc(S(=O)(=O)Cc2ccccc2F)ncc1Cl	HT1080 IDH1KD tx inconclusive, DT40 TDP1 no CPT 2.1µM, HT1080-NT tox 16µM, DT40 TDP1 CPT 4.1µM, IL1B secr inh -100
Cc1ccc(C(=O)NNc2nc3ccccc3nc2C(F)(F)F)cc1	DT40 TDP1 no CPT 23µM, DT40 TDP1 CPT inconclusive
CC(C)c1onc(C(=O)NCc2ccc(Cl)cc2)c1[N+](=O)[O-]	DT40 TDP1 no CPT inconclusive, DT40 TDP1 CPT inconclusive
O=C(CSc1nc2nc3c(cc2c(=O)n1-c1ccccc1)CCCC3)Nc1ccccc1	DT40 TDP1 no CPT inconclusive, DT40 TDP1 CPT inconclusive
Cc1cc(C)n(-c2ncnc3c2oc2ccccc23)n1	DT40 TDP1 no CPT inconclusive, DT40 TDP1 CPT inconclusive
CCNc1ncc2nc(-c3cc(F)cc(F)c3)c(=O)n(CCc3ccccc3)c2n1	DT40 TDP1 no CPT inconclusive, 12-LOX inh 11µM, DT40 TDP1 CPT inconclusive (no result: HT1080 IDH1KD tx, HT1080-NT tox, IL1B secr inh)
c1ccc(C[C@H]2CN=C(Nc3ccccc3)N2CCCC2CCCC2)cc1	HT1080 IDH1KD tx inconclusive, DT40 TDP1 no CPT 16µM, HT1080-NT tox inconclusive, DT40 TDP1 CPT inconclusive (no result: 12-LOX inh)
